Measured values: PubChem BioAssay AID1159580 (chemical genetic matrix, 2015)
Several values for one entry are separate records, joined by “and”; a condition that tells them apart may be missing. Identical values can stand only once. About 2,000 (36%) of roughly 5,500 compounds were called active. Inconclusive results (about 18%) are left out. Rule as the data show it: active = normalized growth mostly below about 0.91 (no sharp cut-off); inconclusive = no clear call, values can overlap the other calls; inactive = mostly above about 0.92. This is one part of the list.

Experiment: chemical genetic growth profiling, strain panel (AID 1159580);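 also: tested at 20 µM; growth read once vehicle control cultures reached saturation at 30 °C; 1 = growth at the plate median or of vehicle wells; lower values mean less growth of the strain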
Details: S. cerevisiae deletion strains, growth OD

Measured: normalized growth

CC(=O)Nc1c(I)cc(I)c(C(=O)O)c1I
inactive: locus YAL013W, strain DEP1, stronger effect = lower value 0.992 | locus YAL021C, strain ccr4, stronger effect = lower value 0.986 | locus YAL026C, strain drs2, stronger effect = lower value 0.995 | locus YAL030W, strain snc1, stronger effect = lower value 0.978 | locus YBL061C, strain skt5, stronger effect = lower value 0.974 | locus YBR009C, strain hhf1, stronger effect = lower value 0.992 | locus YBR021W, strain FUR4, stronger effect = lower value 1.02 | locus YBR023C, strain chs3, stronger effect = lower value 0.979 | locus YBR171W, strain sec66, stronger effect = lower value 0.967 | locus YBR229C, strain ROT2, stronger effect = lower value 0.983 | locus YBR231C, strain swc5, stronger effect = lower value 0.971 | locus YBR279W, strain paf1, stronger effect = lower value 0.985 | locus YCL011C, strain gbp2, stronger effect = lower value 0.994 | locus YCL016C, strain dcc1, stronger effect = lower value 0.994 | locus YCL029C, strain bik1, stronger effect = lower value 0.994 | locus YCL069W, strain vba3, stronger effect = lower value 0.98 | locus YCR088W, strain abp1, stronger effect = lower value 0.978 | locus YDL005C, strain med2, stronger effect = lower value 0.967 | locus YDL035C, strain GPR1, stronger effect = lower value 1.01 | locus YDL040C, strain nat1, stronger effect = lower value 0.976 | locus YDL074C, strain BRE1, stronger effect = lower value 1.02 | locus YDL101C, strain DUN1, stronger effect = lower value 0.99 | locus YDL134C, strain PPH21, stronger effect = lower value 0.983 | locus YDL185W, strain tfp1, stronger effect = lower value 0.987 | locus YDL192W, strain arf1, stronger effect = lower value 0.999 | locus YDR001C, strain nth1, stronger effect = lower value 0.991 | locus YDR069C, strain doa4, stronger effect = lower value 0.959 | locus YDR101C, strain arx1, stronger effect = lower value 0.995 | locus YDR137W, strain rgp1, stronger effect = lower value 0.967 | locus YDR150W, strain NUM1, stronger effect = lower value 0.996 | locus YDR159W, strain sac3, stronger effect = lower value 0.967 | locus YDR162C, strain NBP2, stronger effect = lower value 1.02 | locus YDR195W, strain ref2 0.91 | locus YDR297W, strain sur2, stronger effect = lower value 0.994 | locus YDR318W, strain mcm21, stronger effect = lower value 0.995 | locus YDR334W, strain swr1, stronger effect = lower value 0.976 | locus YDR335W, strain msn5, stronger effect = lower value 0.988 | locus YDR388W, stronger effect = lower value 0.988 | locus YDR392W, strain spt3, stronger effect = lower value 1.03 | locus YDR502C, strain sam2, stronger effect = lower value 0.996 | locus YEL003W, strain gim4, stronger effect = lower value 0.978 | locus YEL037C, strain rad23, stronger effect = lower value 0.975 | locus YEL061C, strain CIN8 (second series), stronger effect = lower value 0.966 | locus YEL061C, strain CIN8, stronger effect = lower value 0.999 | locus YER015W, strain faa2, stronger effect = lower value 0.99 | locus YER016W, strain bim1, stronger effect = lower value 0.979 | locus YER110C, stronger effect = lower value 0.989 | locus YER111C, strain swi4, stronger effect = lower value 0.981 | locus YER155C, strain BEM2 (second series), stronger effect = lower value 0.977 | locus YER155C, strain BEM2, stronger effect = lower value 0.986 | locus YER167W, strain BCK2, stronger effect = lower value 0.992 | locus YFR010W, strain ubp6, stronger effect = lower value 0.965 | locus YGL078C, strain dbp3, stronger effect = lower value 0.995 | locus YGL086W, strain mad1, stronger effect = lower value 0.981 | locus YGL167C, strain pmr1, stronger effect = lower value 0.971 | locus YGL173C, strain kem1, stronger effect = lower value 0.99 | locus YGL227W, strain vid30, stronger effect = lower value 0.971 | locus YGL240W, strain doc1, stronger effect = lower value 0.974 | locus YGL248W, strain PDE1, stronger effect = lower value 0.986 | locus YGL253W, strain hxk2, stronger effect = lower value 0.979 | locus YGR078C, strain PAC10, stronger effect = lower value 1.05 | locus YGR135W, strain pre9, stronger effect = lower value 0.994 | locus YGR229C, strain SMI1, stronger effect = lower value 1.06 | locus YGR252W, strain gcn5, stronger effect = lower value 0.986 | locus YHR013C, strain ard1, stronger effect = lower value 0.987 | locus YHR027C, strain rpn1, stronger effect = lower value 0.982 | locus YHR030C, strain SLT2, stronger effect = lower value 0.991 and 1.01 | locus YHR079C, strain IRE1 (second series), stronger effect = lower value 0.998 | locus YHR079C, strain IRE1, stronger effect = lower value 1 | locus YHR094C, strain hxt1, stronger effect = lower value 0.989 | locus YHR129C, strain ARP1, stronger effect = lower value 0.991 | locus YHR142W, strain chs7, stronger effect = lower value 0.987 | locus YHR200W, strain rpn10, stronger effect = lower value 0.991 | locus YIL066C, strain RNR3, stronger effect = lower value 1 | locus YIL073C, strain SPO22, stronger effect = lower value 1.01 | locus YIL125W, strain kgd1, stronger effect = lower value 0.992 | locus YIR030C, strain dcg1, stronger effect = lower value 0.992 | locus YJL092W, strain hpr5, stronger effect = lower value 0.973 | locus YJL095W, strain BCK1 (second series), stronger effect = lower value 0.978 | locus YJL095W, strain BCK1, stronger effect = lower value 1.01 | locus YJL115W, strain asf1, stronger effect = lower value 0.963 | locus YJL129C, strain trk1, stronger effect = lower value 0.946 | locus YJL134W, strain LCB3, stronger effect = lower value 0.994 | locus YJL154C, strain vps35, stronger effect = lower value 0.964 | locus YJL164C, strain tpk1, stronger effect = lower value 0.995 | locus YJL166W, strain qcr8, stronger effect = lower value 0.971 | locus YJL168C, strain set2, stronger effect = lower value 0.99 | locus YJL187C, strain SWE1 (second series), stronger effect = lower value 0.995 | locus YJL187C, strain SWE1, stronger effect = lower value 0.983 | locus YJR043C, strain POL32, stronger effect = lower value 1.03 | locus YJR066W, strain TOR1, stronger effect = lower value 0.963
